# Counter-ions that a name gives are not always drawn. Unmarked numbers belong to inactive results.
# Tested on: A549-TP53BP1-CLTA
# Assay: phenotypically active (imaging signature differs from DMSO and reproducible) at any of 0.3-9 uM (binary (1 = active, 0 = inactive)); higher = active
# Details: treatment time: 24 h
# How it was run: (§1)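 Each of fifteen gene-edited A549, HepG2 and WPMY1 reporter lines, marked with BFP for segmentation and GFP and RFP/FusionRed, was treated in four wells at 0.3, 1, 3 or 9 µM for 24 h prior to live imaging. Normalisation of per-well live-cell features used solvent control wells. Deviation needed ≥3 of 4 wells beyond the 95th percentile of control Euclidean distances, and reproducibility needed a median replicate Pearson correlation above the 95th percentile of non-replicates. Both were required for phenotypic activity.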
row,Structure (SMILES),phenotypically active
1,CCN1CCN(c2cc(-c3ccc(F)cc3)c3c(n2)CCCCCC3)CC1 [blonanserin],1 (active)
2,COc1cc2c(NC3CCN(C(C)C)CC3)nc(C3CCCCC3)nc2cc1OCCCN1CCCC1,1 (active)
3,COc1cc2ncn(-c3cc(OCc4ccccc4C(F)(F)F)c(C(N)=O)s3)c2cc1OC,1 (active)
4,CCCCC1C(=O)N(c2ccccc2)N(c2ccc(O)cc2)C1=O (stereo not given) [oxyphenbutazone],0
5,Cc1ccccc1N1C(=O)c2cc(S(N)(=O)=O)c(Cl)cc2NC1C (stereo not given) [metolazone],0
6,Cc1nc(NC(=O)N2CCC[C@H]2C(N)=O)sc1-c1csc(C(C)(C)C)n1,1 (active)

# Tested on: HepG2-ACTB-RAB5A
# Assay: as above
# Details: treatment time: 24 h
# How it was run: as §1
row,Structure (SMILES),phenotypically active
1,OCc1ccccc1O[C@@H]1O[C@H](CO)[C@@H](O)[C@H](O)[C@H]1O [Salicin],0
2,O=C(c1ccc(C(=O)N2CCC(N3CCCC3)CC2)c(Nc2ccccc2)c1)N1CCC(N2CCCC2)CC1,0
3,O=c1[nH]cc(F)c(=O)[nH]1 [5-Fluorouracil],1 (active)
4,CC[C@H](C)[C@H](NC(=O)OCc1ccccc1)C(=O)N[C@@H](CCC(=O)OC(C)(C)C)C(=O)N[C@@H](C)C(=O)N[C@H](C=O)CC(C)C,1 (active)
5,CN1CCN(C2=Nc3cc(Cl)ccc3Nc3ccccc32)CC1 [clozapine],0
6,Cc1cc(C(C)(C)C)c(O)c(C)c1CC1=NCCN1 [oxymetazoline],0
7,CC1(C)NC(=O)N(c2ccc([N+](=O)[O-])c(C(F)(F)F)c2)C1=O [nilutamide],0
8,CCN1CCN(C(c2cccnc2)c2cc(Cl)c3cccnc3c2O)CC1 (stereo not given),1 (active)
9,CCOc1cc(N2CCC(O)CC2)ccc1Nc1ncc2c(n1)N(C)c1ccccc1C(=O)N2C,1 (active)
10,Cc1c2oc3c(C)ccc(C(=O)NC4C(=O)NC(C(C)C)C(=O)N5CCCC5C(=O)N(C)CC(=O)N(C)C(C(C)C)C(=O)OC4C)c3nc-2c(C(=O)NC2C(=O)NC(C(C)C)C(=O)N3CCCC3C(=O)N(C)CC(=O)N(C)C(C(C)C)C(=O)OC2C)c(N)c1=O (stereo not given) [Actinomycin D],1 (active)
11,Nc1nc2ccc(OC(F)(F)F)cc2s1 [riluzole],0
12,NCCNS(=O)(=O)c1cccc2cnccc12 [H-9 dihydrochloride],0
13,N#Cc1c(NC(=O)c2cccc3ccccc23)sc2c1CCCC2,1 (active)
14,COc1ccc2c(Oc3ccc(NC(=O)c4c(C)n(CC(C)(C)O)n(-c5ccccc5)c4=O)nc3)ccnc2c1,0
15,C[C@@H](c1ncncc1F)[C@](O)(Cn1cncn1)c1ccc(F)cc1F [voriconazole],0
16,CN1C/C(=C/c2ccc(B(O)O)cc2)C(=O)/C(=C/c2ccc(B(O)O)cc2)C1,1 (active)
17,Nc1ccn([C@@H]2O[C@H](CO)[C@@H](O)C2(F)F)c(=O)n1 [gemcitabine],1 (active)
18,Oc1ccc(Nc2nc(-c3ccc(Cl)cc3)cs2)cc1,0
19,C/C(=C/C(=O)Nc1ccccc1C(=O)O)c1ccc2ccccc2c1,0
20,NCCC(O)(P(=O)(O)O)P(=O)(O)O [pamidronate],0
21,CCN1CCN(c2ccc(Nc3cc(N(C)C(=O)Nc4c(Cl)c(OC)cc(OC)c4Cl)ncn3)cc2)CC1,0
22,Cc1nc(NC(=O)N2CCC[C@H]2C(N)=O)sc1-c1ccnc(C(C)(C)C(F)(F)F)c1 [alpelisib],1 (active)
23,CCN(CC)CCCC(C)Nc1ccnc2cc(Cl)ccc12 (stereo not given) [chloroquine],1 (active)
24,C[C@H]1O[C@H](O[C@H]2[C@H](O)[C@@H](O)[C@@H](O[C@H]3[C@H](O)[C@@H](O)[C@H](O)O[C@@H]3CO)O[C@@H]2CO)[C@H](O)[C@@H](O)[C@@H]1N[C@H]1C=C(CO)[C@@H](O)[C@H](O)[C@H]1O [Acarbose],0
25,C/C(=C/c1ccc(C(=O)O)cc1)c1ccc2c(c1)C(C)(C)CCC2(C)C,0
26,Cc1ccc(S(=O)(=O)/C=C/C#N)cc1,0
27,O=c1cc(-c2cccc3c2Sc2ccccc2S3)oc(N2CCOCC2)c1,1 (active)
28,CCCc1nc2c(C)cc(-c3nc4ccccc4n3C)cc2n1Cc1ccc(-c2ccccc2C(=O)O)cc1 [telmisartan],0
29,CC(C)CCN1c2nc(Nc3cc(F)c(O)c(F)c3)ncc2N(C)C(=O)C1C (stereo not given),1 (active)

# Reference: the supplement of paper PMC7411054
